Source: PMC4336329 (PLoS ONE, 2015)
Screen size: about 310,000 compounds; about 14,000 (4.5%) showed an effect of 50% or more. Effects have a minus sign here. Only a selection was taken, and strong results are over-represented in it overall.

What follows are compounds tested against human ether-à-go-go-related gene (hERG) potassium channel (human, UniProt Q12809) (assay: primary screen, population patch clamp on CHO cells stably expressing hERG; higher = less effect of the substance).
Description: Briefly, Chinese hamster ovary (CHO) cells stably expressing the hERG channel were dislodged from tissue culture flasks and dispensed into PPC plates. […] During the recording, background leak currents were estimated by a 100 ms step to -80 mV from an initial holding potential of -70 mV and subtracted from the subsequent current measurement. The campaign was conducted in two phases using slight differences in recording protocol. In the first phase, the initial voltage pulse used a 100 ms step to -30 mV from a holding potential of -70 mV, a 2 s conditioning step to +25 mV, and a 2 s test step to -30 mV. During the second phase of the screen, the potential during the conditioning step was raised to +45 mV. In both phases of the campaign, a secondary voltage pulse was applied using the same parameters as the second phase initial pulse. The initial and secondary pulses were applied in the absence of compound, and upon application of 1 μM and 10 μM test concentrations. […]
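Note: peak tail current of the secondary pulse compared with the same well before compound.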

human ether-à-go-go-related gene (hERG) potassium channel, sequence (Q12809 whole entry, looked up): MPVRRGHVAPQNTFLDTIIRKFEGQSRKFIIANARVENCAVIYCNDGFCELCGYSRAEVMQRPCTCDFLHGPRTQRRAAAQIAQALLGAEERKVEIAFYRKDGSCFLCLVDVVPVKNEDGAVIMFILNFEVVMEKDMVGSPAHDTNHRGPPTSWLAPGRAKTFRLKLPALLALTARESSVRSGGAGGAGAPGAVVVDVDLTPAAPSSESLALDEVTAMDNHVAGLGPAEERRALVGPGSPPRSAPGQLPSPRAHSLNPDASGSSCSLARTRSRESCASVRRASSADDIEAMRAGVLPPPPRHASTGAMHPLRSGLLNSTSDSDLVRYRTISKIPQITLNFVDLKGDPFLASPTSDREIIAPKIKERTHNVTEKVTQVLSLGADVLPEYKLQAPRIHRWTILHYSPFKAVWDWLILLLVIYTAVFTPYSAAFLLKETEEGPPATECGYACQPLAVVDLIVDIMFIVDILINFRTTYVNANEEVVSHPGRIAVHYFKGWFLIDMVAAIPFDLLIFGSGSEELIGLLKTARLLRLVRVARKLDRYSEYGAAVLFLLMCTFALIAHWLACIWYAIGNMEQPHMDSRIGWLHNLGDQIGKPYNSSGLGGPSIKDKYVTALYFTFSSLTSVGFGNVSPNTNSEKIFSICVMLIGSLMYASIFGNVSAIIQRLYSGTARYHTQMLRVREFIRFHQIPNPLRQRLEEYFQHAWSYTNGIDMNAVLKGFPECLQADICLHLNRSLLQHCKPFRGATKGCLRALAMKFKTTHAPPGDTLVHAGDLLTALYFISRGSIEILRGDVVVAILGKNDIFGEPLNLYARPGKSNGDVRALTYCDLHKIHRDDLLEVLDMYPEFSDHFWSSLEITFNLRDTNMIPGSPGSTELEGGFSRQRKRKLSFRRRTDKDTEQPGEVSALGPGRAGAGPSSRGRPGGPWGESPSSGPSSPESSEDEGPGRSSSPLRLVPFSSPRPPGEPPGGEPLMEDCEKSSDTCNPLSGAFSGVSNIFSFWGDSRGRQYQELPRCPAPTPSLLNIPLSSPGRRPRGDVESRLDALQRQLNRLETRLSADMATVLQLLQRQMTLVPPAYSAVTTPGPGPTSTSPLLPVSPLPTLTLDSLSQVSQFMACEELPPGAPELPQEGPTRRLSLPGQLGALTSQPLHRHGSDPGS

In order of falling “hERG current change (%, negative = inhibition) at 10uM” value:
1. CCOc1ccc(N(CC(=O)NC(C(C)C)C(C)C)S(=O)(=O)c2ccc(OC)c(OC)c2)cc1  38%
2. COc1ccc(NC(=O)NC2(C(=O)N3CCCC3)CCCCC2)cc1  22%
3. CC(C)(C)c1ccc(CS(=O)CC(O)CO)cc1 (centres unmarked)  19.3%
4. CC(=O)N1c2ccc(S(=O)(=O)N3CCC(C(=O)NCc4ccc(N(C)C)cc4)CC3)cc2CC1C (centres unmarked)  18.8%
5. CC(=O)C1=C(O)C(=O)N(Cc2cccnc2)C1c1ccc(C(C)C)cc1 (centres unmarked)  17.1%
6. Cc1ccc(NC(=S)N2CCN(S(=O)(=O)c3ccccc3)CC2)cc1C  11.6%
7. CC(C)c1ccc(O)c(NC(=S)NC(=O)c2cccnc2)c1  11%
8. CC(=O)Nc1ccc(S(=O)(=O)N2CCC(C(=O)NCCc3ccc(Cl)cc3)CC2)cc1  5.7%
9. CC(C)(C)NS(=O)(=O)c1cc(C(=O)Nc2sccc2C#N)ccc1Cl  4.98%
10. Cc1ccc(N2CCN(C(=O)c3cccs3)CC2)cc1C  2.97%
11. O=C(CCNC(=O)C1CCN(S(=O)(=O)c2ccc(F)cc2)CC1)NCc1ccccc1  2.4%
12. COc1ccc(S(=O)(=O)Nc2cccc(-n3cnnn3)c2)cc1  1.11%
13. CC(=O)c1ccc(NC(=O)N2CCc3ccccc3C2)cc1  -0.383%
14. Cc1ccc(S(=O)(=O)N2CCC(C(=O)NCCc3ccccc3)CC2)cc1  -0.42%
15. CC(C)CNC(=O)C1CCCN(S(=O)(=O)c2ccc(-n3cnnn3)cc2)C1 (centres unmarked)  -0.697%
16. Cc1c(N(C)C(=O)C23CC4CC(CC(C4)C2)C3)c(=O)n(-c2ccccc2)n1C  -1.09%
17. CC(=O)c1ccc(OCCNS(=O)(=O)c2ccc(-n3cnnn3)c(C)c2)cc1  -2.88%
18. CCCCOc1ccc(NS(=O)(=O)c2ccc(-n3cnnn3)cc2)cc1  -3.42%
19. CCN1CCN(CC(=O)Nc2ccc(Cl)c(Cl)c2)C(=O)C1=O  -5.76%
20. CC(=O)c1ccc(S(=O)(=O)Nc2ccc(-n3cnnn3)cc2)cc1  -6.16%
21. Cc1cccnc1NC(=O)CNC(=O)c1cccs1  -8.89%
22. Cc1cccn(Cc2c(Cl)cccc2Cl)c1=O  -9.53%
23. COc1ccc(CCNC(=O)C2CCN(S(=O)(=O)c3ccc(-n4cnnn4)cc3)CC2)cc1OC  -13%
24. CCOc1cc(S(=O)(=O)NCc2ccccc2)c(OCC)cc1-n1cnnn1  -14.3%
25. Cc1ccc(NC(=O)CN(C)C(=O)c2cccc(S(=O)(=O)N3CCc4ccccc43)c2)cc1  -15.6%
26. Cc1cc(S(=O)(=O)NCCc2ccccc2)ccc1-n1cnnn1  -17.1%
27. CCOC(=O)CNC(=S)N(Cc1ccccc1)Cc1cccs1  -17.3%
28. O=C(NCCc1ccccc1)C1CCN(S(=O)(=O)c2ccc(-c3nn[nH]n3)cc2)CC1  -18.7%
29. CCOc1ccc(-n2cnnn2)cc1S(=O)(=O)Nc1c(C)cccc1C  -19.4%
30. CC(C)Oc1cccc(C(=O)C2CCCN(C(=O)c3cc(C4CC4)[nH]n3)C2)c1 (centres unmarked)  -19.9%
31. COc1ccc(OC)c(C2=Nn3c(nnc3-c3cc(OC)c(OC)c(OC)c3)SC2)c1  -21%
32. COc1ccc(CCNS(=O)(=O)c2ccc(-n3cnnn3)cc2)cc1OC  -26%
33. COc1ccc(NC(=O)c2ccc(OC)cc2)cc1  -30%
34. COc1ccc(S(=O)(=O)N2CCC(C(=O)NCCCc3ccccc3)CC2)cc1  -35.9%
35. CC(C)CCNC(=O)C1CCN(S(=O)(=O)c2ccc(-n3cnnn3)cc2)CC1  -37.6%
36. O=C1CSC(c2ccc([N+](=O)[O-])cc2)N1C1CCCCC1 (centres unmarked)  -47.4%
37. COc1ccc(OCC(NS(=O)(=O)c2ccc(-n3cnnn3)cc2)C(C)C)cc1 (centres unmarked)  -52.2%
38. CC(=O)c1ccc(OCCNS(=O)(=O)c2ccc(-n3cnnn3)cc2)cc1  -55.3%
39. CC(C)CNC(=O)C1CCN(S(=O)(=O)c2ccc(-n3cnnn3)cc2)CC1  -55.3%
40. O=S(=O)(NCCc1ccccc1)c1ccc(-n2cnnn2)cc1  -56.7%
41. O=C(NCCCc1ccccc1)C1CCN(S(=O)(=O)c2ccc(F)cc2)CC1  -60.7%
42. O=C(NCCc1ccccc1)C1CCN(S(=O)(=O)c2ccc(-n3cnnn3)cc2)CC1  -66.3%
43. O=C(NCCc1ccc(Cl)cc1)C1CCN(S(=O)(=O)c2ccc(-n3cnnn3)cc2)CC1  -69%
44. CCOc1ccc(-n2cnnn2)cc1S(=O)(=O)NCc1ccccc1  -71%
